# Reference: PubChem BioAssay (NCI)
# Compounds without any hit were thinned out: in the full panel of roughly 83,000, 20% have a hit.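 Values shown are percent growth following 48 h exposure of cells in 96-well plates to a single concentration of compound; below 10 was considered active.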 Values without a mark were called inactive. Activity calls are given as the source filed them.
# System: HOP-62 NSCLC
# Assay: NCI-60 one-dose screen, 48 h (100 = growth as untreated, 0 = no growth, -100 = all killed)
# Settings: 10 µM unless noted
row,SMILES,growth
1,CCOc1ccccc1/C=N\Nc1ccc(S(=O)(=O)c2ccc(N/N=C/c3ccccc3OCC)cc2)cc1,93%
2,Nc1ccc(Cl)c([N+](=O)[O-])c1,101%
3,Oc1ccc(N=Nc2nccs2)c(O)c1,79%
4,Cc1ccc(NC(=S)/N=c2/n(-c3ccccc3)nc3n2CCN3C2=NCCN2)cc1,92.7%
5,CCCCC1COc2cccc3c2N1C=C/C3=C\C(=O)n1ccc2ccccc21 (configuration not stated),79.2%
6,COc1cc(C)cc2oc3oc(=O)c(-c4nc5ccccc5s4)cc3c(=O)c12,91.6%
7,O=C(Nc1ccccc1)Nc1ccc(C(=O)/C=C/c2ccc(N3CCCC3)cc2)cc1,63%
8,COc1cc(C)cc2oc3oc(=N)c(C(=O)c4ccccc4)cc3c(=O)c12,106%
9,CC[C@]12C=CCN3CC[C@@]4(c5ccc(OC)cc5N(C)[C@H]4[C@@](O)(C(=O)OC)[C@@H]1OC(=O)CCC(=O)N[C@H](Cc1c[nH]c4ccccc14)C(=O)OC)[C@@H]32,-7.11% [100 µM] (active)
10,CC(=O)OC[C@]12CC[C@@H]([C@@H](C)C(N)=O)[C@@H]1[C@H]1CC[C@@H]3[C@@]4(C)CC[C@H](OC(C)=O)C(C)(C)[C@@H]4CC[C@@]3(C)[C@]1(C)CC2,-73% [100 µM] (active)
11,O=c1c2c3c(sc2n2cnnc2n1Cc1ccccc1)CCCC3,119%
12,COc1cc2c(c(OC)c1)C1c3cc(OC)ccc3NC(=O)N1CC2 (configuration not stated),67.6%
13,O=c1cc(-c2ccccc2)oc2cc(OCc3cn(Cc4ccc(F)cc4)nn3)cc(O)c12,-28.5% [100 µM] (active)
14,CCN(CC)c1ccc2cc(NC(=O)OCCNC(=O)CCNC(=O)[C@H](CC(C)C)NC(=O)C(C)(C)NC(=O)C(C)(C)NC(=O)[C@H](CC(C)C)NC(=O)CCNC(=O)C(C)(C)NC(=O)[C@H](CC(C)C)NC(=O)CCNC(=O)[C@@](C)(CC)NC(=O)[C@H](C)NC(=O)CCNC(=O)C(C)(C)NC(=O)[C@H](C)NC(=O)[C@@H]3CCCN3C(=O)[C@@](C)(CC)NC(=O)[C@H](Cc3ccccc3)NC(=O)C3CCCN3C(=O)C(C)(C)NC(=O)C3CCCN3C(=O)C(C)(C)NC(C)=O)c(=O)oc2c1 (some centres not stated),-86.7% (active)
15,CCCCCCCCCCCCCC[n+]1cccc(C(N)=O)c1,17.1%
16,CCOC(CNC(=O)c1cccc([N+](=O)[O-])c1)OCC,108%
17,COc1ccc(/C=C/C=C\C(=O)c2ccc(-n3ccnc3)cc2)cc1,101%
18,CCNc1cc2c(cc1Br)-c1ccccc1C2=O,92.3%
19,C[n+]1c(-c2ccccc2)c2cc(N)ccc2c2ccccc21,63.8%

row,SMILES,growth
1,C/C=C/C1OC23CCCCC2C(C#N)(C(=N)O3)C1(C#N)C#N (configuration not stated),103%
2,Fc1cc2[nH]ncc2c2c3c(c(-c4cn[nH]c4)nc12)CCCC3,-10.6% (active)
3,CCOC(=O)c1nn(C2CCCCO2)c2ccc(NC(=O)CN3CCCC3)cc12 (configuration not stated),92.7%
4,Nc1nnc(CSc2nnc3n(Cc4ccccc4)c(=O)c4c5c(sc4n23)CCCC5)s1,99.2%
5,O=S(=O)(NCc1ccccc1)c1ncnc2nc[nH]c12,103%
6,c1cc2ccc1CNCCN1CCNCc3ccc(cc3)Oc3ccc(cc3)CNCCN(CCNCc3ccc(cc3)O2)CCNCc2ccc(cc2)Oc2ccc(cc2)CNCC1,-78.2% (active)
7,CS(=O)(=O)c1cccnn1,103%
8,N=C(N)c1ccc(-c2ccc(-c3ccc(-c4cccs4)s3)s2)cc1F,100%
9,CCCSc1nc(N)nc2nc[nH]c12,95.7%
10,C[C@H]1[C@H](C)CC[C@]2(C(=O)O)CC[C@]3(C)C(=CC[C@@H]4[C@@]5(C)C/C(=C/c6cccnc6)[C@H](O)C(C)(C)[C@@H]5CC[C@]43C)[C@H]12,-29.1% [100 µM] (active)
11,O=C1CC(c2ccccc2)Cc2nc3ccc(Br)cc3cc21 (configuration not stated),40.4%
12,C1=C[C@H]2O[C@@H]1c1ccc3[nH]ccc3c12,96.6%
13,CCN(CC)c1ccc(/C=C/c2ccc3cc(C)ccc3[n+]2CC)cc1,4.01% (active)
14,O=C(Nc1cc(F)cc2cccnc12)c1cnc(N2CCNCC2)cn1,85.2%
15,C=CCCC1(C)NC(=O)NC1=O (configuration not stated),84%
16,CC(=O)Nc1ccc2nc3ccc(NC(C)=O)cc3[n+](-c3ccccc3)c2c1,103%
17,CCCCCN(CCCCC)CCCCCCCCN1CCCc2ccccc21,109%
18,O=C(O)c1cccc(CN2CCN(c3cc4c(cc3F)c(=O)c(C(=O)O)cn4C3CC3)CC2)c1O,105%

# System: NCI-H460 lung
# Assay: as above
# Settings: 10 µM unless noted
row,SMILES,growth
1,CCOc1ccccc1/C=N\Nc1ccc(S(=O)(=O)c2ccc(N/N=C/c3ccccc3OCC)cc2)cc1,98.6%
2,Nc1ccc(Cl)c([N+](=O)[O-])c1,104%
3,Oc1ccc(N=Nc2nccs2)c(O)c1,31.2%
4,O=C(N[C@@H]1CCCc2ccccc21)[C@H](CCC(=O)N1CCN(C2CCCCC2)CC1)N1C(=O)[C@@H](N2C(=O)OC[C@@H]2c2ccccc2)[C@H]1/C=C/c1ccccc1,29.4%
5,Cc1ccc(NC(=S)/N=c2/n(-c3ccccc3)nc3n2CCN3C2=NCCN2)cc1,104%
6,CCCCC1COc2cccc3c2N1C=C/C3=C\C(=O)n1ccc2ccccc21 (configuration not stated),88.2%
7,COc1cc(C)cc2oc3oc(=O)c(-c4nc5ccccc5s4)cc3c(=O)c12,84.1%
8,O=C(Nc1ccccc1)Nc1ccc(C(=O)/C=C/c2ccc(N3CCCC3)cc2)cc1,78.7%
9,CC(=O)OC[C@]12CC[C@@H]([C@@H](C)C(N)=O)[C@@H]1[C@H]1CC[C@@H]3[C@@]4(C)CC[C@H](OC(C)=O)C(C)(C)[C@@H]4CC[C@@]3(C)[C@]1(C)CC2,-61.8% [100 µM] (active)
10,O=c1c2c3c(sc2n2cnnc2n1Cc1ccccc1)CCCC3,97.7%
11,COc1cc2c(c(OC)c1)C1c3cc(OC)ccc3NC(=O)N1CC2 (configuration not stated),79.2%
12,CCN(CC)c1ccc2cc(NC(=O)OCCNC(=O)CCNC(=O)[C@H](CC(C)C)NC(=O)C(C)(C)NC(=O)C(C)(C)NC(=O)[C@H](CC(C)C)NC(=O)CCNC(=O)C(C)(C)NC(=O)[C@H](CC(C)C)NC(=O)CCNC(=O)[C@@](C)(CC)NC(=O)[C@H](C)NC(=O)CCNC(=O)C(C)(C)NC(=O)[C@H](C)NC(=O)[C@@H]3CCCN3C(=O)[C@@](C)(CC)NC(=O)[C@H](Cc3ccccc3)NC(=O)C3CCCN3C(=O)C(C)(C)NC(=O)C3CCCN3C(=O)C(C)(C)NC(C)=O)c(=O)oc2c1 (some centres not stated),-76.9% (active)
13,CCCCCCCCCCCCCC[n+]1cccc(C(N)=O)c1,14.8%
14,CCOC(CNC(=O)c1cccc([N+](=O)[O-])c1)OCC,101%
15,COc1ccc(/C=C/C=C\C(=O)c2ccc(-n3ccnc3)cc2)cc1,92.7%
16,CCNc1cc2c(cc1Br)-c1ccccc1C2=O,96.8%
17,C[n+]1c(-c2ccccc2)c2cc(N)ccc2c2ccccc21,28.4%
18,C/C=C/C1OC23CCCCC2C(C#N)(C(=N)O3)C1(C#N)C#N (configuration not stated),101%

row,SMILES,growth
1,Fc1cc2[nH]ncc2c2c3c(c(-c4cn[nH]c4)nc12)CCCC3,1.29% (active)
2,CCOC(=O)c1nn(C2CCCCO2)c2ccc(NC(=O)CN3CCCC3)cc12 (configuration not stated),100%
3,Nc1nnc(CSc2nnc3n(Cc4ccccc4)c(=O)c4c5c(sc4n23)CCCC5)s1,15.4%
4,O=S(=O)(NCc1ccccc1)c1ncnc2nc[nH]c12,117%
5,c1cc2ccc1CNCCN1CCNCc3ccc(cc3)Oc3ccc(cc3)CNCCN(CCNCc3ccc(cc3)O2)CCNCc2ccc(cc2)Oc2ccc(cc2)CNCC1,-66.3% (active)
6,CS(=O)(=O)c1cccnn1,101%
7,N=C(N)c1ccc(-c2ccc(-c3ccc(-c4cccs4)s3)s2)cc1F,13%
8,CCCSc1nc(N)nc2nc[nH]c12,106%
9,C[C@H]1[C@H](C)CC[C@]2(C(=O)O)CC[C@]3(C)C(=CC[C@@H]4[C@@]5(C)C/C(=C/c6cccnc6)[C@H](O)C(C)(C)[C@@H]5CC[C@]43C)[C@H]12,-31.1% [100 µM] (active)
10,O=C1CC(c2ccccc2)Cc2nc3ccc(Br)cc3cc21 (configuration not stated),4.63% (active)
11,C1=C[C@H]2O[C@@H]1c1ccc3[nH]ccc3c12,102%
12,CCN(CC)c1ccc(/C=C/c2ccc3cc(C)ccc3[n+]2CC)cc1,-48.4% (active)
13,O=C(Nc1cc(F)cc2cccnc12)c1cnc(N2CCNCC2)cn1,80.6%
14,C=CCCC1(C)NC(=O)NC1=O (configuration not stated),104%
15,CC(=O)Nc1ccc2nc3ccc(NC(C)=O)cc3[n+](-c3ccccc3)c2c1,108%
16,CCCCCN(CCCCC)CCCCCCCCN1CCCc2ccccc21,96%
17,O=C(O)c1cccc(CN2CCN(c3cc4c(cc3F)c(=O)c(C(=O)O)cn4C3CC3)CC2)c1O,106%
